The record followed here is PubChem BioAssay (EPA / NIEHS).

Values joined by “and” are separate entries in the source; they are usually repeats but may differ in a detail not shown here. Equal entries are not always repeated. Active and inactive are the calls of the source. How the source made its calls: active means hit-call score of the fitted dose curve at least 0.9, where 1 is the maximum; inactive means score below 0.9.

Read-out in this assay: 3-Hydroxy-3-Methylglutaryl-CoA Synthase 2 (HMGCS2), HMGCS2 (gene 3158)
Description: LTEA_HepaRG_HMGCS2: Life Technologies and Expression Analysis (LTEA) Assay for 3-Hydroxy-3-Methylglutaryl-CoA Synthase 2 (HMGCS2) using HepaRG (AID 2283504). Particulars: mRNA level, 48 h; actives raise or lower the signal. The method, then:
LTEA_HepaRG is a cell based, multiplexed-readout assay that uses HepaRG, a human liver cell line, with measurements taken at 48 hours after chemical dosing on a 96-well plate.LTEA_HepaRG_HMGCS2 is one of 102 assay component(s) measured in the LTEA HepaRG cell culture assay. It is a marker of Steatosis.Data from the assay component LTEA_HepaRG_HMGCS2 was analyzed into 1 endpoint. This assay endpoint, LTEA_HepaRG_HMGCS2, was analyzed with bidirectional fitting relative to DMSO as the negative control and baseline of activity. Using a type of inducible reporter, measures of mRNA induction for gain or loss-of-signal activity can be used to understand regulation of transcription factor activity. To generalize the intended target to other relatable targets, this assay endpoint is annotated to the lyase intended target family, where the subfamily is HMG-CoA synthase.
A total of 1060 chemcials from the ToxCast library were tested in eight-point concentration-response experiments. Cell culture and cytotoxicity assays were conducted at Thermo Fisher Scientific's Custom Services facility (Madison, WI). A single lot of human HepaRG cells (Thermo Fisher Scientific, Frederick, MD) was used for the cell culture experiments. 96-well format collagen type I coated plates of human HepaRG cells were prepared using established methods. Briefly, cryopreserved HepaRG cells were thawed, plated at a density of approximately 100,000 cells/well in HepaRG Thaw, Plate, and General Purpose media (HPRG770, Thermo Fisher Scientific), and incubated for 48 hours. 0.5% DMSO was selected as vehicle control to balance the requisite need of DMSO in HepaRG cultures to maintain differentiation (for example, baseline metabolism, proportions of hepatocytes vs. cholangiocytes), while enabling further hepatic receptor pathway activation (for example, PXR and CAR) in response to chemical exposure. 48 hours after plating, the culture medium was replaced with HepaRG Serum-Free Incudtion Media. Cells were exposed to each test chemical in duplicate and maintained in CO2 incubators for another 48 hours. Chemical plates were thawed to room temperature and 200x concentrations of treatment groups were prepared. 8-point conentration-reponse curves were made with the highest exposure at 100 uM, followed by half-log dilutions, all in 0.5% DMSO. Each test plate contained variouse controls, induction positive controls (1mM phenobarbital), cytotoxicity positive controls ([…] aflatoxin B1), vehicle controls (0.5% DMSO), and total lysis controls (0.5% DMSO). Cell morphology images were taken using an Essen IncuCyte FLR automated microscope, with six 96-well plates imaged in about 24 minutes. Images were captured and exported and JPEG files. Spent culture media was transfered to black-well plates for the LDH assay, and remaining media was sorted at -80 C for later use. Cells were treated with RLT buffer and frozen until shipped for gene expression analysis. Total RNA was isolated from the cell suspension in 75 uL of Buffer RLT (Qiagen, Germantown, MD 20874) by Quintiles/Expression Analysis (Durham, NC) using a custom isolation procedure. Total RNA from each plate well was transferred to a preamplification plate. Fluidigm's 96.96 Dynamic ArrayTM (Fluidigm, Amsterdam, the Netherlands) technology was used for gene expression analyses by quantitative reverse transcription polymerase chain reaction (qRT-PCR, performed by Quintiles/Expression Analysis, Durham, NC)89. Standard TaqManTM Assays (Applied Biosystems/ThermoFisher Scientific, Foster City, CA) were used to assess the expression of 93 genes selected based on their selectivity and sensitivity to important hepatic receptors known to be modulated by environmental chemicals; importance in human hepatocyte functionality; and hepatotoxicity. […]
As to `N#CSCSc1nc2ccccc2s1`, the result was inactive.

In the case of `COC(=O)c1ccccc1C(=O)O`, the molecule was classed as inactive.

For the molecule `O=C(c1ccc(O)cc1O)c1ccc(O)cc1O`, the call was inactive.

For `CCNc1nc(N)nc(Cl)n1`, the outcome was inactive.

For the molecule `OB(O)O`, the outcome was inactive.

Take `C#C[C@]1(O)CC[C@H]2[C@@H]3CCC4=CC(=O)CC[C@@H]4[C@H]3CC[C@@]21CC`: the outcome was inactive.

Broadly, the AC50 is the concentration at which the activity in the assay is half-maximal. With `CC(=O)S[C@@H]1CC2=CC(=O)CC[C@]2(C)[C@H]2CC[C@@]3(C)[C@@H](CC[C@@]34CCC(=O)O4)[C@H]12`, the AC50 was 65.7 µM (active).

For `CSC(=O)c1cccc2nnsc12`, the outcome was inactive.

Consider `CCCCOCCOCCOCc1cc2c(cc1CCC)OCO2`, for which the molecule was called inactive.

Consider `COC(=O)CSc1cc(N=c2sc(=O)n3n2CCCC3)c(F)cc1Cl`, for which the outcome was inactive.

As for `CCOC(=O)C(C)Oc1ccc(Oc2nc3ccc(Cl)cc3o2)cc1` (stereo not given), the result was inactive.

Regarding `CCOC(=O)c1ccc(O)cc1`, the molecule was called inactive.

`COC(=O)c1ccc(I)cc1S(=O)(=O)NC(=O)Nc1nc(C)nc(OC)n1`: the outcome was inactive.

On to `CCCCOC(=O)[C@@H](C)Oc1ccc(Oc2ccc(C(F)(F)F)cn2)cc1`, for which the result was inactive.

`CCSC(=O)N(CC(C)C)CC(C)C`: the outcome was inactive.

With `CC1(C)C(C=C(Cl)Cl)C1C(=O)OCc1cccc(Oc2ccccc2)c1` (stereo not given), the result was inactive.

On to `CC(C)(c1ccc(O)cc1)c1ccc(O)cc1`, for which the molecule was classed as inactive.

As for `COCCO`, the outcome was inactive.

Regarding `CCCCCCC(C)OC(=O)COc1nc(F)c(Cl)c(N)c1Cl` (stereo not given), the molecule was classed as inactive.

As to `CCCCOC(=O)C(C)Oc1ccc(Oc2ccc(C(F)(F)F)cn2)cc1` (stereo not given), the molecule was classed as inactive.

As for `O=C(c1ccccc1)C1CCCCC1`, the molecule was classed as inactive.

Regarding `C[C@]12C[C@H](O)[C@H]3[C@@H](CCC4=CC(=O)CC[C@@]43C)[C@@H]1CC[C@@H]2C(=O)CO`, the molecule was classed as inactive.

As for `C#CCOC(=O)[C@@H](C)Oc1ccc(Oc2ncc(Cl)cc2F)cc1`, the AC50 was 11.7 µM (active).

Turning to `CC(C)(C)[C@@H](O)[C@@H](Cc1ccc(Cl)cc1)n1cncn1`, the molecule was classed as inactive.

With `COc1c(Cl)ccc(Cl)c1C(=O)O`, the outcome was inactive.

As to `Cc1nn(C)c(Oc2ccccc2)c1C=NOCc1ccc(C(=O)OC(C)(C)C)cc1`, the AC50 was 12.4 µM (active).

Turning to `CCCCC(CC)COC(=O)c1ccccc1C(=O)O` (stereo not given), the call was inactive.

Turning to `CC(C)CCCCCCc1ccc(O)cc1`, the outcome was inactive.

In the case of `CCN(Cc1c(F)cccc1Cl)c1c([N+](=O)[O-])cc(C(F)(F)F)cc1[N+](=O)[O-]`, the AC50 was 50 µM (active).

In the case of `N[C@@H](Cc1cc(I)c(Oc2ccc(O)c(I)c2)c(I)c1)C(=O)O`, the AC50 was 0.00253 µM (active).

On to `CCCCC(CC)CN1C(=O)C2C3C=CC(C3)C2C1=O` (stereo not given), for which the AC50 was 86.3 µM (active).

As for `O=C(O)C1(C(=O)Nc2ccc(Cl)cc2Cl)CC1`, the concentration at half-maximal activity (AC50) was 81 µM (active).

`CCOC(=O)COc1cc(-n2ncc(C(F)(F)F)c(C)c2=O)c(F)cc1Cl`: the outcome was inactive.

`S=C(S)NCCNC(=S)S.[Mn+2].[S-]C([S-])=NCCN=C([S-])[S-].[Zn+2]`: the AC50 was 2.25 µM (active) and 1.36 µM (active) and 1.93 µM (active).

Consider `O=C(Nc1ccc([N+](=O)[O-])cc1Cl)c1cc(Cl)ccc1O`, for which the concentration at half-maximal activity (AC50) was 2.59 µM (active).

For `CCCN(CCC)C(=O)SCC`, the outcome was inactive.

For `CCCOC(=O)NCCCN(C)C`, the molecule was classed as inactive.

`CCC(C)OC(=O)N1CCCCC1CCO` (stereo not given): the outcome was inactive.

On to `S=C([S-])NCCNC(=S)[S-].[Mn+2]`, for which the AC50 is 5.04 µM (active).

Turning to `O=C(O)c1ccccc1`, the molecule was called inactive.
